Data taken from PubChem BioAssay AID1159580 (chemical genetic matrix, 2015).
Several values for one entry are separate records, joined by “and”; a condition that tells them apart may be missing. Identical values can stand only once. The whole screen tested about 5,500 compounds, of which about 2,000 (36%) were called active. Not shown: some 18% with an inconclusive outcome. No stated cut-off is given here; in the data, active means normalized growth mostly below about 0.91 (no sharp cut-off); inconclusive means no clear call, values can overlap the other calls; inactive means mostly above about 0.92. The list shows a part of the results.

Experiment: chemical genetic growth profiling, strain panel (AID 1159580);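 further: tested at 20 µM; growth read once vehicle control cultures reached saturation at 30 °C; 1 = growth at the plate median or of vehicle wells; lower values mean less growth of the strain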
Conditions: S. cerevisiae deletion strains, growth OD

Measured: normalized growth

C/C=C(\C)C(=O)O[C@H]1C[C@@H](OC(C)=O)[C@@]2(C(=O)OC)CO[C@@H]3C2[C@]12CO[C@](O)(C(=O)OC)[C@H]2[C@](C)(C12O[C@@]1(C)[C@H]1C[C@@H]2OC2OC=C[C@@]21O)[C@@H]3O (stereo partly specified)
inactive: locus YAL013W, strain DEP1, active compounds read low 0.99 | locus YAL021C, strain ccr4, active compounds read low 1 | locus YAL026C, strain drs2, active compounds read low 0.982 | locus YAL030W, strain snc1, active compounds read low 0.976 | locus YBL061C, strain skt5, active compounds read low 0.978 | locus YBR009C, strain hhf1, active compounds read low 0.977 | locus YBR021W, strain FUR4, active compounds read low 0.997 | locus YBR023C, strain chs3, active compounds read low 0.985 | locus YBR171W, strain sec66, active compounds read low 0.98 | locus YBR229C, strain ROT2, active compounds read low 0.99 | locus YBR231C, strain swc5, active compounds read low 0.991 | locus YBR279W, strain paf1, active compounds read low 0.992 | locus YCL011C, strain gbp2, active compounds read low 0.978 | locus YCL016C, strain dcc1, active compounds read low 0.964 | locus YCL029C, strain bik1, active compounds read low 0.955 | locus YCL061C, strain MRC1, active compounds read low 0.986 | locus YCL069W, strain vba3, active compounds read low 0.974 | locus YCR088W, strain abp1, active compounds read low 0.986 | locus YDL005C, strain med2, active compounds read low 0.963 | locus YDL040C, strain nat1, active compounds read low 0.973 | locus YDL074C, strain BRE1, active compounds read low 0.964 | locus YDL101C, strain DUN1, active compounds read low 0.977 | locus YDL134C, strain PPH21, active compounds read low 0.99 | locus YDL185W, strain tfp1, active compounds read low 0.978 | locus YDL192W, strain arf1, active compounds read low 0.986 | locus YDR001C, strain nth1, active compounds read low 0.97 | locus YDR069C, strain doa4, active compounds read low 0.969 | locus YDR101C, strain arx1, active compounds read low 0.975 | locus YDR137W, strain rgp1, active compounds read low 0.984 | locus YDR150W, strain NUM1, active compounds read low 1 | locus YDR159W, strain sac3, active compounds read low 0.994 | locus YDR162C, strain NBP2, active compounds read low 1 | locus YDR195W, strain ref2 0.938 | locus YDR297W, strain sur2, active compounds read low 0.975 | locus YDR318W, strain mcm21, active compounds read low 0.977 | locus YDR334W, strain swr1, active compounds read low 0.973 | locus YDR335W, strain msn5, active compounds read low 0.981 | locus YDR388W, active compounds read low 0.985 | locus YDR392W, strain spt3, active compounds read low 0.969 | locus YDR502C, strain sam2, active compounds read low 0.992 | locus YEL003W, strain gim4, active compounds read low 1 | locus YEL037C, strain rad23, active compounds read low 0.977 | locus YEL061C, strain CIN8 (second series), active compounds read low 0.973 | locus YEL061C, strain CIN8, active compounds read low 0.995 | locus YER015W, strain faa2, active compounds read low 0.987 | locus YER016W, strain bim1, active compounds read low 0.977 | locus YER110C, active compounds read low 0.971 | locus YER111C, strain swi4, active compounds read low 0.983 | locus YER155C, strain BEM2 (second series), active compounds read low 0.981 | locus YER155C, strain BEM2, active compounds read low 0.997 | locus YER167W, strain BCK2, active compounds read low 1 | locus YFR010W, strain ubp6, active compounds read low 0.979 | locus YGL078C, strain dbp3, active compounds read low 0.995 | locus YGL086W, strain mad1, active compounds read low 1 | locus YGL167C, strain pmr1, active compounds read low 0.97 | locus YGL173C, strain kem1, active compounds read low 0.982 | locus YGL227W, strain vid30, active compounds read low 0.99 | locus YGL240W, strain doc1, active compounds read low 1 | locus YGL248W, strain PDE1, active compounds read low 0.99 | locus YGL253W, strain hxk2, active compounds read low 0.986 | locus YGR078C, strain PAC10, active compounds read low 0.997 | locus YGR135W, strain pre9, active compounds read low 0.971 | locus YGR229C, strain SMI1, active compounds read low 1.01 | locus YGR252W, strain gcn5, active compounds read low 1.03 | locus YHR013C, strain ard1, active compounds read low 0.964 | locus YHR027C, strain rpn1, active compounds read low 0.965 | locus YHR030C, strain SLT2, active compounds read low 0.989 and 0.98 | locus YHR079C, strain IRE1 (second series), active compounds read low 0.969 | locus YHR079C, strain IRE1, active compounds read low 0.991 | locus YHR094C, strain hxt1, active compounds read low 0.985 | locus YHR129C, strain ARP1, active compounds read low 0.992 | locus YHR142W, strain chs7, active compounds read low 0.974 | locus YHR200W, strain rpn10, active compounds read low 0.987 | locus YIL066C, strain RNR3, active compounds read low 0.99 | locus YIL073C, strain SPO22, active compounds read low 0.994 | locus YIL125W, strain kgd1, active compounds read low 0.995 | locus YIR030C, strain dcg1, active compounds read low 0.997 | locus YJL092W, strain hpr5, active compounds read low 0.981 | locus YJL095W, strain BCK1 (second series), active compounds read low 0.983 | locus YJL095W, strain BCK1, active compounds read low 0.98 and 0.993 | locus YJL115W, strain asf1, active compounds read low 0.963 | locus YJL129C, strain trk1, active compounds read low 0.978 | locus YJL134W, strain LCB3, active compounds read low 0.991 | locus YJL154C, strain vps35, active compounds read low 0.969 | locus YJL164C, strain tpk1, active compounds read low 0.969 | locus YJL166W, strain qcr8, active compounds read low 0.99 | locus YJL168C, strain set2, active compounds read low 0.978 | locus YJL187C, strain SWE1 (second series), active compounds read low 0.978 | locus YJL187C, strain SWE1, active compounds read low 0.982 | locus YJR043C, strain POL32, active compounds read low 0.996 | locus YJR066W, strain TOR1, active compounds read low 0.933
